Screening results from PubChem.
ELG1 repair inh: blocks ELG1-dependent DNA repair in HEK293T cells | Potency, µM (doses to about 46.1 µM), usual class: inhibitors | 2.3% of 330,000 active | HEK293T ELG1-luciferase reporter, luminescence, 16 h; DNA damage induced by 5-fluorouridine; note: nearly all actives have a fitted effect of over 55% in size
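Step one: seed 2,000 cells per well. Step two: pin-transfer compound or DMSO alongside 5-fluorouridine. Step three: incubate 16 hr, 37 °C, 5% CO2. Step four: add ONE-Glo, wait 30 min, read luminescence.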
DT40 TDP1 no CPT: qHTS for Inhibitors of human tyrosyl-DNA phosphodiesterase 1 (TDP1): qHTS in cells in absence of CPT. DT40 Tdp1-/- hTDP1 cells, no CPT, ATP luminescence, 48 h. Potency, µM (titrated, usually from 46.2 µM), hits mostly inhibitors. 15% of 420,000 active; note: nearly all actives have a fitted effect of over 55% in size
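Chicken DT40 Tdp1-/- cells stably complemented with human TDP1 were seeded at 400 cells/well with DMSO in place of 20 nM camptothecin. After compound pinning, cells grew at least 48 hr at 37 °C; viability read by CellTiter-Glo luminescence.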
DT40 TDP1 CPT: DT40-hTDP1 cell growth loss with CPT; chicken DT40 Tdp1-/-;hTDP1 cells + 20 nM CPT, ATP luminescence, 48 h; Potency, µM (titrated, usually from 46.2 µM), most hits filed as inhibitors; 12% of 420,000 active; AID 686979; note: nearly all actives have a fitted effect of over 55% in size
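Cell growth measured by CellTiter-Glo luminescence after a minimum 48 h, 37 C compound exposure with 20 nM CPT in Tdp1-knockout DT40 cells stably expressing hTDP1, seeded 400/well; qHTS titration format.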
RORg inh: blocks mouse ROR gamma transcriptional activity. Drosophila S2 Gal4-RORgamma UAS-luciferase reporter, 20 h. Potency, µM (highest dose often 53.6 µM), actives largely listed as inhibitors. 5.4% of 310,000 active. AID 2551; note: nearly all actives have a fitted effect of over 60% in size
Target sequence (P51450 whole entry, looked up, the tested form may be a part): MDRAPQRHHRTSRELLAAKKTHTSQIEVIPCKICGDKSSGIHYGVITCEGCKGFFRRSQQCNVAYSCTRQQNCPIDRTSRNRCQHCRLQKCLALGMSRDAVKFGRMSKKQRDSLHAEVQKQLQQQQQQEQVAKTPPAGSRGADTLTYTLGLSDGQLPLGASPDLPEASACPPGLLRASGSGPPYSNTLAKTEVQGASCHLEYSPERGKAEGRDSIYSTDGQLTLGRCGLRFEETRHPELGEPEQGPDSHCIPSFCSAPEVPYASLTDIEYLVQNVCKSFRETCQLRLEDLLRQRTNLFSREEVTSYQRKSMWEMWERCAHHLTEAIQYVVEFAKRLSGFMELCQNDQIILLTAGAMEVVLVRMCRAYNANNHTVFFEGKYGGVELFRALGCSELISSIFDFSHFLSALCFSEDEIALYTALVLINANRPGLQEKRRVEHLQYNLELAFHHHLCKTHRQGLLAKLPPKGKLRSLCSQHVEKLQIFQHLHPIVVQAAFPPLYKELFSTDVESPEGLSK
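Luciferase reporter read in Schneider cells carrying Gal4-RORγ (mouse) and UAS-Photinus luciferase; cells given compound 1 h before 700 uM copper sulfate induction, then incubated 20 h at ambient temperature.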
Gal4-VP16 FLuc: counter-screen for ROR gamma inhibitors: Gal4-VP16 reporter. 3.5% of 310,000 active. Drosophila S2 Gal4-VP16 UAS-luciferase, luminescence, 20 h. Potency, µM (doses to about 53.6 µM), most hits filed as inhibitors;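 note: Gal4-VP16 expression switched on by copper sulfate through the metallothionein promoter; nearly all actives have a fitted effect of over 50% in size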
IL1B secr inh: inhibitors of inflammasome signaling (IL-1 beta secretion) | activity change, % at 57.5 µM | AID 743279 | THP-1 LPS/ATP IL-1B secretion, AlphaLISA, 16 h; active compounds read low | 4.7% of 360,000 active; in the data active = activity change below about -50%; inconclusive = mostly about -30% to -49%
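Secreted IL-1B measured by AlphaLISA bead assay after 16 h compound exposure of THP-1 cells; compounds (final up to 57.5 uM) added 1 h before LPS (250 ng/mL) and ATP (1.25 mM) stimulation; lower signal means less secretion.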
Numbers stand for hits; i = inactive; ? = inconclusive; nt = no result given. Hits are enriched below; roughly 21% of the tested compounds scored in any of these assays. Unless noted, calls come from the whole dose curve; as a rule, active = well fitted curve in the direction sought with a large enough effect; inconclusive = small, poorly fitted or top-dose-only effect, or another doubt; inactive = no such curve, though single readings can be large; an effect the other way counts as inactive or inconclusive.

SMILES	ELG1 repair inh	DT40 TDP1 no CPT	DT40 TDP1 CPT	RORg inh	Gal4-VP16 FLuc	IL1B secr inh
CC(NC(=O)OCc1ccccc1)C(=O)Oc1cc2oc(=O)cc(-c3ccccc3)c2cc1Cl (configuration not stated)	21µM	?	i	i	i	i
O=C(Nc1nnc(-c2ccc3c(c2)CCCC3)o1)C1CCCCC1	i	?	15µM	?	i	i
Oc1ccc2ccccc2c1N=Nc1ccccn1	?	0.58µM	0.65µM	0.28µM	?	i
O=C(NCc1ccc(F)cc1)c1cc(C2CCCCN2S(=O)(=O)c2ccccc2)on1 (configuration not stated)	nt	?	?	nt	nt	i
Cc1nc(=S)c2c([nH]1)-c1ccccc1CC21CCCCC1	i	18µM	21µM	0.2µM	1µM	i
CCCOc1ccc(-c2cn3ccccc3n2)cc1[N+](=O)[O-]	?	15µM	?	i	i	i
CCCCNC(=S)N/N=C/c1cc(C)ccc1C	i	6.5µM	5.2µM	1.8µM	3.2µM	i
COc1cccc(C(=O)C2CCCN(C(=O)c3cccc(C#CC(C)(C)O)c3)C2)c1 (configuration not stated)	16µM	?	?	i	i	i
Cc1noc(C)c1COC(=O)c1cc(C)n(-c2ccccc2)c1C	?	21µM	?	?	?	?
O=C(COC(=O)CCS(=O)(=O)c1ccccc1)NNC(=O)c1ccc([N+](=O)[O-])cc1	nt	i	i	nt	nt	i
CC(=O)n1cc(Nc2ccc([N+](=O)[O-])cc2)c2ccccc21	?	?	?	i	i	i
CCn1c(Cc2ccc(OC)cc2)nnc1SCC(=O)N1CCN(c2ccccc2)CC1	?	?	?	i	i	i
Cn1cccc1C(=O)N1CCC2(CC1)CCN(c1cccc(-c3ccccc3)c1)CC2	nt	?	16.4µM	i	i	nt
Cc1ccc(NC(=O)C2(C)CCN2C(=O)CCC2CCCC2)cc1C (configuration not stated)	nt	?	?	nt	nt	i
O=c1[nH][nH]c2cc([N+](=O)[O-])ccc12	nt	3.66µM	3.66µM	nt	nt	i
COc1ccc(-c2cnc(NCc3cc4c(cc3[N+](=O)[O-])OCO4)n2C)cc1	i	13µM	26µM	i	i	-51
COc1ccc(-c2nnc(N3CCCCC3)c3ccccc23)cc1	i	18µM	23µM	i	i	-66
S=C(Nc1ccccc1)N1CCN(C/C=C/c2ccccc2)CC1	?	?	i	11µM	?	i
CC(C)CNC(=O)c1cccc2c(-c3ccc(F)c(F)c3)coc12	nt	?	?	nt	nt	i
O=C(CCC1N=C2c3ccccc3N=C(SCc3ccc(F)cc3)N2C1=O)NCc1cccs1 (configuration not stated)	nt	i	i	nt	nt	nt
Cc1cc(C)c2nc(/N=C(\N)NC(=O)Nc3ccccc3)nc(C)c2c1	?	18.4µM	23.1µM	i	i	i
COCC(=O)N1CCC2(CC1)CCN(C(=O)Nc1cccc(C#N)c1)CC2	nt	i	i	i	i	nt
COc1ccc(Cl)cc1Cn1c(C)c(C(=O)NCc2ccc(C#N)cc2)sc1=O	nt	18.4µM	23.1µM	nt	nt	i
O=C(Cn1ncc2c3ccccc3n(Cc3ccc(Cl)cc3)c2c1=O)N1CCCCCC1	nt	10µM	13µM	nt	nt	nt
CC1COc2ccccc2N1S(=O)(=O)c1cc(Cl)ccc1Cl (configuration not stated)	?	?	i	i	i	i
SMILES	ELG1 repair inh	DT40 TDP1 no CPT	DT40 TDP1 CPT	RORg inh	Gal4-VP16 FLuc	IL1B secr inh
Nc1ncc(S(=O)(=O)NCc2ccc(F)cc2)cn1	nt	i	i	nt	nt	nt
Cc1c(Cl)cccc1Nc1nn2c(=O)c3ccc(C(=O)NCCc4ccccc4)cc3nc2s1	nt	5.2µM	8.2µM	nt	nt	nt
Cc1cccc(N(CC(=O)NCc2ccccc2)S(C)(=O)=O)c1C	nt	i	i	nt	nt	nt
COc1ccc(Cl)cc1NC(=O)C(=O)NCc1ccc(Cl)cc1	nt	i	i	nt	nt	nt
COc1ccccc1-c1c(C)oc2c(CN3CCCC(C)C3)c(O)ccc2c1=O (configuration not stated)	i	?	i	i	i	i
CCCCn1c(-c2cc(Cl)ccc2OC)n[nH]c1=S	nt	i	i	3.2µM	10µM	i
COc1ccc(N(CC(=O)NC2CCCCC2)C(=O)CCCC(=O)Nc2ccccn2)cc1	i	i	i	i	i	i
Cc1cccc(CNC(=O)c2ccc3nc(-c4ccccc4)c(-c4ccccc4)nc3c2)c1	nt	?	21µM	nt	nt	nt
O=C(Nc1ccccc1Cl)N(Cc1nc2ccccc2c(=O)[nH]1)Cc1cccs1	?	?	?	11.2µM	?	i
Cc1cccc(COCC(Cc2ccccc2)N2CCN(C(=O)c3ccc(C(F)(F)F)cc3)CCC2=O)c1 (configuration not stated)	?	21µM	23µM	?	?	-76
COc1ccccc1C(c1nnnn1Cc1ccco1)N1CCN(c2cccc(C)c2C)CC1 (configuration not stated)	?	16µM	18µM	i	i	?
COC(=O)c1nnc(N[C@@H](Cc2c[nH]c3ccccc23)C(=O)OC)nc1C(=O)OC	nt	nt	nt	i	i	nt
